PubChem BioAssay (NCATS)
Inconclusive results are not listed. A call without a number means that no potency is given here. Values without a mark were called inactive. Activity calls are given as the source filed them. Unless noted, the call rests on the fitted dose curve; in most records, active means well fitted curve in the direction sought with a large enough effect; inconclusive means small, poorly fitted or top-dose-only effect, or another doubt; inactive means no such curve, though single readings can be large; an effect the other way counts as inactive or inconclusive.

Legend:
[1] = target: Aldehyde dehydrogenase, mitochondrial (Homo sapiens) (UniProt P05091); assay: qHTS for Inhibitors of the Aldehyde Dehydrogenase Family (ALDH2) Confirmatory screens (AID 2061303; active means well fitted inhibition curve with a large enough effect; title and protocol of this record describe different tests; further: nearly all actives have a fitted effect of over 45% in size; further: potency means the concentration at half of the fitted maximal effect)
[2] = qHTS for Inhibitors of the Aldehyde Dehydrogenase Family (ALDH1A2, ALDH1A3, ALDH2, ALDH3A1) (AID 2061307); further: nearly all actives have a fitted effect of over 50% in size; on potency: test system not described further here; potency means the concentration at half of the fitted maximal effect
[3] = target: Aldehyde dehydrogenase, mitochondrial (Homo sapiens) (UniProt P05091); assay: qHTS for Inhibitors of the Aldehyde Dehydrogenase Family (ALDH2) Primary screen (AID 2061308); further: nearly all actives have a fitted effect of over 55% in size
[4] = target: Retinal dehydrogenase 2 (Homo sapiens) (UniProt O94788); assay: qHTS for Inhibitors of the Aldehyde Dehydrogenase Family (ALDH1A2) Confirmation screens (AID 2061314); further: nearly all actives have a fitted effect of over 65% in size; further: potency means the concentration at half of the fitted maximal effect
[5] = target: Retinaldehyde dehydrogenase 3 (Homo sapiens) (UniProt P47895); assay: qHTS for Inhibitors of the Aldehyde Dehydrogenase Family (ALDH1A3) Primary screen (AID 2061315)
[6] = target: Aldehyde dehydrogenase 1A1 (Homo sapiens) (UniProt P00352); assay: qHTS for Inhibitors of the Aldehyde Dehydrogenase Family (ALDH1A1) Confirmatory screens (AID 2061316); further: nearly all actives have a fitted effect of over 65% in size; further: potency means the concentration at half of the fitted maximal effect

O=C1CC(c2ccccc2)Cc2[nH]c(=O)c(-c3nc(-c4ccc(F)cc4)cs3)cc21 (stereo not given)
Potency [1]: inactive | Potency [2]: inactive | Potency [3]: inactive | Potency [4]: inactive | Potency [5]: inactive

Cc1ccc(OCCn2c(CCNC(=O)CCc3ccc(N)cc3)nc3ccccc32)cc1
Potency [1]: inactive | Potency [2]: inactive | Potency [3]: inactive | Potency [4]: inactive | Potency [5]: inactive

COc1ccc(C2Nc3ccccc3C(=O)N2Cc2ccccc2)cc1COc1ccc(C(N)=O)cc1 (stereo not given)
Potency [1]: 5.62 µM (active) | Potency [2]: 2.83 µM (active) | Potency [3]: inactive | Potency [4]: 14.1 µM (active) | Potency [5]: inactive

COc1cccc(OC)c1C1=Nn2c(nnc2-c2ccccc2C)SC1
Potency [1]: inactive | Potency [2]: inactive | Potency [3]: inactive | Potency [4]: inactive | Potency [5]: inactive

O=C([C@H](Cc1ccc(O[S+](=O)([O-])c2cccc3cccnc23)cc1)N[S+](=O)([O-])c1ccccn1)N1CCN(c2ccccc2)CC1
Potency [1]: inactive | Potency [2]: inactive | Potency [3]: inactive | Potency [5]: inactive

N#Cc1nc(Nc2ccccc2)nc(NC2CCCC2)n1
Potency [1]: 1.78 µM (active) | Potency [2]: 0.631 µM (active) | Potency [3]: inactive | Potency [5]: inactive

O=C(O)c1ccccc1OC1=NS(=O)(=O)c2ccccc21
Potency [1]: inactive | Potency [2]: inactive | Potency [3]: inactive | Potency [4]: inactive | Potency [5]: inactive | Potency [6]: inactive

Nc1ccc2c(c1)S(=O)(=O)NC2=O
Potency [1]: inactive | Potency [2]: inactive | Potency [3]: inactive | Potency [4]: inactive | Potency [5]: inactive | Potency [6]: inactive

O=C(O)c1cccc(S(=O)(=O)Nc2nccs2)c1
Potency [1]: inactive | Potency [2]: inactive | Potency [3]: inactive | Potency [4]: inactive | Potency [6]: inactive

COc1ccc(C(=O)N(Cc2ccccc2)Cc2ccc(OC)c(COc3ccc(NC(C)=O)cc3)c2)c(O)c1
Potency [1]: inactive | Potency [2]: inactive | Potency [3]: inactive | Potency [5]: inactive

COc1cccc(CCC(=O)NCCc2nc3ccccc3n2CCOc2ccc(C)cc2)c1
Potency [1]: inactive | Potency [2]: inactive | Potency [3]: inactive | Potency [4]: inactive | Potency [5]: inactive | Potency [6]: 6.34 µM (active)

O=c1c2ccccc2nc2sc(Nc3cccc(N4CCNCC4)c3)nn12
Potency [1]: inactive | Potency [2]: inactive | Potency [3]: inactive | Potency [4]: 10.1 µM (active) | Potency [5]: inactive | Potency [6]: 12.7 µM (active)

CC(C)c1ccccc1-c1nc(NCC2CCN(c3cccnc3)CC2)c2ccccc2n1
Potency [1]: inactive | Potency [2]: inactive | Potency [3]: inactive | Potency [5]: inactive

COc1cc(/C=C/C(=O)OC[C@H]2O[C@H](O[C@]3(CO)O[C@H](CO)[C@@H](O)[C@@H]3O)[C@H](O)[C@@H](O)[C@@H]2O)cc(OC)c1O
Potency [1]: inactive | Potency [2]: inactive | Potency [3]: inactive | Potency [4]: inactive | Potency [6]: inactive

N=c1c2c(ncn1-c1ccccc1)Oc1ccc3ccccc3c1C2c1ccc2c(c1)OCCO2 (stereo not given)
Potency [1]: inactive | Potency [2]: inactive | Potency [3]: inactive | Potency [4]: inactive | Potency [5]: inactive | Potency [6]: inactive

N#Cc1nc(Nc2cccc(F)c2)nc(NC2CCCC2)n1
Potency [1]: 1.78 µM (active) | Potency [2]: 3.55 µM (active) | Potency [3]: inactive | Potency [5]: inactive
